# Data published in PubChem BioAssay (NCATS).
# Results filed as inconclusive are left out. Entries that show only a call come without a potency. Unmarked numbers belong to inactive results. Calls of active or inactive are those of the source. Calls come from the whole dose curve; as a rule, active = well fitted curve in the direction sought with a large enough effect; inconclusive = small, poorly fitted or top-dose-only effect, or another doubt; inactive = no such curve, though single readings can be large; an effect the other way counts as inactive or inconclusive.
# What was measured:
# [1] = target: ATP-dependent 6-phosphofructokinase (Trypanosoma brucei brucei) (UniProt O15648); assay: qHTS Assay to Find Inhibitors of T. brucei phosphofructokinase: hit validation (AID 492961);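 note: luminescence reports ADP formed as PFK phosphorylates fructose-6-phosphate with ATP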
# How it was run: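 Measures ADP output of PFK (1.25 nM) at 0.1 mM ATP, 0.5 mM F6P, pH 8.0 TEA buffer with 5 mM MgCl2. No-enzyme wells define full inhibition; uninhibited enzyme wells define zero.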
# [2] = qHTS profiling for inhibitors of Plasmodium falciparum proliferation (AID 504749); note: potency is the fitted concentration of half-maximal effect; for all read-outs here: nearly all actives have a fitted effect of over 60% in size; conditions: P. falciparum in erythrocytes, SYBR Green DNA, 72 h; for activity, negative = inhibition: at 28.7 µM (top of the series)
# How it was run: (§1)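 Three-day growth assay of blood-stage parasites in erythrocytes (0.3% parasitemia, 2.5% hematocrit) at 37 C, 5% CO2, quantified by SYBR Green DNA staining after overnight detergent lysis.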
# AA1029 = assay: as above; conditions: P. falciparum in erythrocytes, SYBR Green DNA, 72 h; series mostly up to 28.7 µM
# How it was run: as §1
# AS120 = assay: as above; conditions: P. falciparum in erythrocytes, SYBR Green DNA, 72 h; series mostly up to 28.7 µM
# How it was run: as §1
# ATS189 = assay: as above; conditions: P. falciparum in erythrocytes, SYBR Green DNA, 72 h; series mostly up to 28.7 µM
# How it was run: as §1
# CP185 = assay: as above; conditions: P. falciparum in erythrocytes, SYBR Green DNA, 72 h; series mostly up to 28.7 µM
# How it was run: as §1
# CP211 = assay: as above; conditions: P. falciparum in erythrocytes, SYBR Green DNA, 72 h; series mostly up to 28.7 µM
# How it was run: as §1
# CP217 = assay: as above; conditions: P. falciparum in erythrocytes, SYBR Green DNA, 72 h; series mostly up to 28.7 µM
# How it was run: as §1
# CP238 = assay: as above; conditions: P. falciparum in erythrocytes, SYBR Green DNA, 72 h; series mostly up to 28.7 µM
# How it was run: as §1
# CP252 = assay: as above; conditions: P. falciparum in erythrocytes, SYBR Green DNA, 72 h; series mostly up to 28.7 µM
# How it was run: as §1
# CP262 = assay: as above; conditions: P. falciparum in erythrocytes, SYBR Green DNA, 72 h; series mostly up to 28.7 µM
# How it was run: as §1
# CP265 = assay: as above; conditions: P. falciparum in erythrocytes, SYBR Green DNA, 72 h; series mostly up to 28.7 µM
# How it was run: as §1
# CP269 = assay: as above; conditions: P. falciparum in erythrocytes, SYBR Green DNA, 72 h; series mostly up to 28.7 µM
# How it was run: as §1
# CP286 = assay: as above; conditions: P. falciparum in erythrocytes, SYBR Green DNA, 72 h; series mostly up to 28.7 µM
# How it was run: as §1
# CP329 = assay: as above; conditions: P. falciparum in erythrocytes, SYBR Green DNA, 72 h; series mostly up to 28.7 µM
# How it was run: as §1
# DFO2036 = assay: as above; conditions: P. falciparum in erythrocytes, SYBR Green DNA, 72 h; series mostly up to 28.7 µM
# How it was run: as §1
# ECU = assay: as above; conditions: P. falciparum in erythrocytes, SYBR Green DNA, 72 h; series mostly up to 28.7 µM
# How it was run: as §1
# FAB9 = assay: as above; conditions: P. falciparum in erythrocytes, SYBR Green DNA, 72 h; series mostly up to 28.7 µM
# How it was run: as §1
# N140 = assay: as above; conditions: P. falciparum in erythrocytes, SYBR Green DNA, 72 h; series mostly up to 28.7 µM
# How it was run: as §1
# TAB109 = assay: as above; conditions: P. falciparum in erythrocytes, SYBR Green DNA, 72 h; series mostly up to 28.7 µM
# How it was run: as §1
# Sequence of ATP-dependent 6-phosphofructokinase (Trypanosoma brucei brucei) (O15648 whole entry, looked up): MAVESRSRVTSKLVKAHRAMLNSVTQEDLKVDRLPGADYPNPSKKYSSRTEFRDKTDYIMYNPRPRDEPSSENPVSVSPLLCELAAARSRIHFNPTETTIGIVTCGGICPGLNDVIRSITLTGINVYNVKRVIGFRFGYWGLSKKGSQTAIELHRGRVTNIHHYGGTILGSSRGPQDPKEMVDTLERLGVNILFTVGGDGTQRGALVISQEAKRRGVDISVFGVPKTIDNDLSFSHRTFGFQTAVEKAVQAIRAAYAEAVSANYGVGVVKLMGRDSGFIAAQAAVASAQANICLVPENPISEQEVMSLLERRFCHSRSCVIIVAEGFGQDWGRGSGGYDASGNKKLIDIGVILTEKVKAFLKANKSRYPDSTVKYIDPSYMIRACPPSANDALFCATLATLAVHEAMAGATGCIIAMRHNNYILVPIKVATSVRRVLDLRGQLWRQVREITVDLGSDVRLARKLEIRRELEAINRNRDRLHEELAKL
compound,measurement,setting,value
C=C(CC[C@@H](C)[C@H]1CCC2[C@]1(C)CC[C@]13C[C@@]14CCC(OC(=O)/C=C/c1ccc(O)c(OC)c1)C(C)(C)[C@@H]4CC[C@@]23C)C(C)C (stereo not given in full),Potency,[1],inactive
same,"activity, negative = inhibition",[2]; parasite line A,3.06%
same,"activity, negative = inhibition",[2]; parasite line B,1.72%
same,Potency,AA1029,inactive
same,Potency,AS120,inactive
same,Potency,ATS189,inactive
same,Potency,CP185,inactive
same,Potency,CP211,inactive
same,Potency,CP217,inactive
same,Potency,CP238,inactive
same,Potency,CP252,inactive
same,Potency,CP262,inactive
same,Potency,CP265,inactive
same,Potency,CP269,inactive
same,Potency,CP286,inactive
same,Potency,CP329,inactive
same,Potency,DFO2036,inactive
same,Potency,ECU,inactive
same,Potency,FAB9,inactive
same,Potency,N140,inactive
same,Potency,TAB109,inactive
CC(C)(C)NC[C@H](O)CSc1nc(-c2ccc(C(N)=O)s2)cs1,Potency,[1],inactive
same,"activity, negative = inhibition",[2]; parasite line A,-8.78%
same,"activity, negative = inhibition",[2]; parasite line B,-3.22%
same,Potency,AA1029,inactive
same,Potency,AS120,inactive
same,Potency,ATS189,inactive
same,Potency,CP185,inactive
same,Potency,CP211,inactive
same,Potency,CP217,inactive
same,Potency,CP238,inactive
same,Potency,CP252,inactive
same,Potency,CP262,inactive
same,Potency,CP265,inactive
same,Potency,CP269,inactive
same,Potency,CP286,inactive
same,Potency,CP329,inactive
same,Potency,DFO2036,inactive
same,Potency,ECU,inactive
same,Potency,FAB9,inactive
same,Potency,N140,inactive
same,Potency,TAB109,inactive
OCC(O)C(O)C(O)C(O)CO (stereo not given),Potency,[1],inactive
same,"activity, negative = inhibition",[2]; parasite line B,7.82%
same,Potency,AA1029,inactive
same,Potency,AS120,inactive
same,Potency,ATS189,inactive
same,Potency,CP185,inactive
same,Potency,CP211,inactive
same,Potency,CP217,inactive
same,Potency,CP238,inactive
same,Potency,CP252,inactive
same,Potency,CP262,inactive
same,Potency,CP265,inactive
same,Potency,CP269,inactive
same,Potency,CP286,inactive
same,Potency,CP329,inactive
same,Potency,DFO2036,inactive
same,Potency,ECU,inactive
same,Potency,FAB9,inactive
same,Potency,N140,inactive
same,Potency,TAB109,inactive
COC(=O)C1C2CC3c4[nH]c5cc(OC)ccc5c4CCN3CC2CC(OC)C1OC (stereo not given),Potency,[1],inactive
same,"activity, negative = inhibition",[2]; parasite line A,2.01%
same,"activity, negative = inhibition",[2]; parasite line B,-6.18%
same,Potency,AA1029,inactive
same,Potency,AS120,inactive
same,Potency,ATS189,inactive
same,Potency,CP185,inactive
same,Potency,CP211,inactive
same,Potency,CP217,inactive
same,Potency,CP238,inactive
same,Potency,CP252,inactive
same,Potency,CP262,inactive
same,Potency,CP265,inactive
same,Potency,CP269,inactive
same,Potency,CP286,inactive
same,Potency,CP329,inactive
same,Potency,DFO2036,inactive
same,Potency,ECU,inactive
same,Potency,FAB9,inactive
same,Potency,N140,inactive
same,Potency,TAB109,inactive
CC1CN(c2c(F)c(N)c3c(=O)c(C(=O)O)cn(C4CC4)c3c2F)CC(C)N1 (stereo not given),Potency,[1],inactive
same,"activity, negative = inhibition",[2]; parasite line A,-2.02%
same,"activity, negative = inhibition",[2]; parasite line B,11%
same,Potency,AA1029,inactive
same,Potency,AS120,inactive
same,Potency,ATS189,inactive
same,Potency,CP185,inactive
same,Potency,CP211,inactive
same,Potency,CP217,inactive
same,Potency,CP238,inactive
same,Potency,CP252,inactive
same,Potency,CP262,inactive
same,Potency,CP265,inactive
same,Potency,CP269,inactive
same,Potency,CP286,inactive
same,Potency,CP329,inactive
same,Potency,DFO2036,inactive
same,Potency,ECU,inactive
same,Potency,FAB9,inactive
same,Potency,N140,inactive
same,Potency,TAB109,inactive
C[C@]12CC[C@@H]3c4ccc(O)cc4CC[C@H]3[C@@H]1CCC2OC(=O)CCC1CCCC1 (stereo not given in full),Potency,[1],inactive
same,"activity, negative = inhibition",[2]; parasite line A,-2.55%
same,"activity, negative = inhibition",[2]; parasite line B,-17%
same,Potency,AA1029,inactive
same,Potency,AS120,inactive
same,Potency,ATS189,inactive
same,Potency,CP185,inactive
same,Potency,CP211,inactive
same,Potency,CP217,inactive
same,Potency,CP238,inactive
same,Potency,CP252,inactive
same,Potency,CP262,inactive
same,Potency,CP265,inactive
same,Potency,CP269,inactive
same,Potency,CP329,inactive
same,Potency,DFO2036,inactive
same,Potency,ECU,inactive
same,Potency,FAB9,inactive
same,Potency,N140,inactive
same,Potency,TAB109,inactive
CC1OC(OC2C(O)CC(OC3C(O)CC(OC4CCC5(C)C(CCC6C5CCC5(C)C(C7=CC(=O)OC7)CCC65O)C4)OC3C)OC2C)CC(O)C1O (stereo not given),Potency,[1],inactive
same,"activity, negative = inhibition",[2]; parasite line A,1.31%
same,"activity, negative = inhibition",[2]; parasite line B,5.82%
same,Potency,AA1029,inactive
same,Potency,AS120,inactive
same,Potency,ATS189,inactive
same,Potency,CP185,inactive
same,Potency,CP211,inactive
same,Potency,CP217,inactive
same,Potency,CP238,inactive
same,Potency,CP252,inactive
same,Potency,CP262,inactive
same,Potency,CP265,inactive
same,Potency,CP269,inactive
same,Potency,CP286,inactive
same,Potency,CP329,inactive
same,Potency,DFO2036,inactive
same,Potency,ECU,inactive
same,Potency,FAB9,inactive
same,Potency,N140,inactive
same,Potency,TAB109,inactive
Nc1nc2[nH]cc(CCc3ccc(C(=O)NC(CCC(=O)O)C(=O)O)cc3)c2c(=O)[nH]1 (stereo not given),Potency,[1],inactive
same,Potency,[2]; parasite line A,126 nM (active)
same,Potency,[2]; parasite line B,199 nM (active)
same,Potency,ATS189,224 nM (active)
same,Potency,CP211,3790 nM (active)
same,Potency,CP217,56.2 nM (active)
same,Potency,CP238,11200 nM (active)
same,Potency,CP252,158 nM (active)
same,Potency,CP262,426 nM (active)
same,Potency,CP329,1200 nM (active)
same,Potency,DFO2036,63.1 nM (active)
same,Potency,ECU,199 nM (active)
same,Potency,FAB9,316 nM (active)
same,Potency,N140,3160 nM (active)
same,Potency,TAB109,11200 nM (active)
